The supplement of paper PMC6607015
Structures can show the parent of a compound that is named as a salt.

How the values were obtained:
Settings in all cases: compound concentration in added solution (µM; 5 µl added to 20 µl cells): 10; 18 h
A431 [1] = test: LBPA endosome anti-LBPA integrated intensity (sum per cell), Z-score; higher = more LBPA staining
Procedure, shortened: (§1)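 HeLa MZ or A431 cells were plated at 3,500 per well in 20 µl over 5 µl of 10 µM compound solution in duplicate 384-well imaging plates and fixed in 4% PFA after 18 h. Staining used the 6C4 anti-LBPA antibody, filipin, propidium iodide and CellTracker green, with four 20× images captured per well. MetaXpress segmentation measured integrated LBPA or filipin intensity per cell, across the whole cell or inside LBPA endosomes, and AcuityXpress normalised these into Z-scores.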

HeLa MZ [2] = test: as above
Procedure, shortened: as §1

A431 [3] = test: whole-cell filipin (free cholesterol) integrated intensity, Z-score; higher = more cholesterol staining
Procedure, shortened: as §1

HeLa MZ [4] = test: as above
Procedure, shortened: as §1

A431 [5] = test: filipin (cholesterol) integrated intensity within LBPA endosomes, Z-score; higher = more cholesterol in LBPA endosomes
Procedure, shortened: as §1

HeLa MZ [6] = test: as above
Procedure, shortened: as §1

Compound | LBPA endosome anti-LBPA integrated intensity (z-score) (A431 [1]) | LBPA endosome anti-LBPA integrated intensity (z-score) (HeLa MZ [2]) | whole-cell filipin (z-score) (A431 [3]) | whole-cell filipin (z-score) (HeLa MZ [4]) | filipin (z-score) (A431 [5]) | filipin (z-score) (HeLa MZ [6])
CC(C)CC(N(C)C)C1(c2ccc(Cl)cc2)CCC1 (stereo not given) [Sibutramine HCl] | -0.608 | 0.271 | -0.397 | -0.373 | -0.534 | -0.424
C=C1CC[C@@]2(O)[C@H]3Cc4ccc(O)c5c4[C@@]2(CCN3CC2CC2)[C@H]1O5 [Nalmefene hydrochloride] | -0.278 | 0.776 | -0.193 | -0.0735 | -0.304 | 0.0741
NCC(CC(=O)O)c1ccc(Cl)cc1 (racemic) [Baclofen (R,S)] | -0.529 | -1.07 | -1.03 | -0.783 | -0.513 | -0.613
CN(C)C(=O)Oc1cccc([N+](C)(C)C)c1 [Neostigmine bromide] | -0.478 | -0.496 | -0.63 | -0.608 | -0.499 | -0.715
CC[C@@H](C(N)=O)N1CCCC1=O [Levetiracetam] | -0.634 | -1.5 | -0.363 | 0.0516 | -0.585 | -0.523
C[N+]1(C)CCCC(OC(=O)C(O)(c2ccccc2)c2ccccc2)C1 (stereo not given) [Mepenzolate bromide] | -0.582 | -0.861 | -0.409 | -0.0861 | -0.481 | -0.374
OC(c1ccccc1)(c1ccccc1)C1CCNCC1 [Azacyclonol] | -0.397 | -0.253 | -0.445 | -0.666 | -0.198 | 0.228
CC(=O)[C@H]1CC[C@H]2[C@@H]3CC[C@H]4C[C@H](O)CC[C@]4(C)[C@H]3C(=O)C[C@]12C [Alfaxalone] | 1.82 | 1.23 | 0.358 | -0.273 | 0.378 | -0.0632
COc1ccc(C(=O)N2CCCC2=O)cc1 [Aniracetam] | -0.475 | 0.124 | -0.904 | -0.402 | -0.562 | -0.3
CC(C)(C)NCC(O)c1cc(Cl)c(N)c(Cl)c1 (stereo not given) [Clenbuterol hydrochloride] | 0.0925 | 0.441 | -0.358 | -0.387 | -0.383 | -0.295
C[C@]12N[C@H](Cc3ccccc31)c1ccccc12 [Dizocilpine maleate] | -0.337 | 0.113 | -0.302 | -0.304 | -0.361 | -0.275
CN1[C@@H]2CC[C@H]1C[C@@H](OC1c3ccccc3CCc3ccccc31)C2 [Deptropine citrate] | 3.21 | 1.46 | 1.8 | -0.333 | 2.68 | 1.23
CC(C)c1cccc(C(C)C)c1O [Propofol] | -0.483 | -0.0677 | -0.406 | -0.391 | -0.506 | -0.548
CN1C(=O)CCS(=O)(=O)C1c1ccc(Cl)cc1 (stereo not given) [Chlormezanone] | -0.579 | -0.715 | -0.534 | 0.0972 | -0.511 | -0.314
C[C@]12CC[C@@H](O)C[C@@H]1CC[C@@H]1[C@@H]2CC[C@]2(C)C(=O)CC[C@@H]12 [Androsterone] | -0.387 | -0.552 | -0.613 | -0.395 | -0.241 | -0.291
CCC(=O)O[C@@](Cc1ccccc1)(c1ccccc1)[C@@H](C)CN(C)C [Levopropoxyphene napsylate] | -0.308 | -0.465 | 0.489 | 0.709 | 0.194 | -0.129
C[N+]1(C)CCOC(O)(c2ccc(-c3ccc(C4(O)C[N+](C)(C)CCO4)cc3)cc2)C1 (stereo not given) [Hemicholinium bromide] | -0.629 | -1.27 | -0.551 | -0.638 | -0.55 | -0.667

Compound | LBPA endosome anti-LBPA integrated intensity (z-score) (A431 [1]) | LBPA endosome anti-LBPA integrated intensity (z-score) (HeLa MZ [2]) | whole-cell filipin (z-score) (A431 [3]) | whole-cell filipin (z-score) (HeLa MZ [4]) | filipin (z-score) (A431 [5]) | filipin (z-score) (HeLa MZ [6])
O=P1(N(CCCl)CCCl)NCCCO1 (stereo not given) [Cyclophosphamide] | -0.0725 | 1.02 | 0.399 | 0.209 | -0.311 | 0.352
CN[C@@H]1[C@@H](O)[C@@H](O[C@@H]2[C@@H](O)[C@H](O[C@H]3O[C@H](CN)CC[C@H]3N)[C@@H](N)C[C@H]2N)OC[C@]1(C)O.CN[C@@H]1[C@@H](O)[C@@H](O[C@@H]2[C@@H](O)[C@H](O[C@H]3O[C@H]([C@@H](C)N)CC[C@H]3N)[C@@H](N)C[C@H]2N)OC[C@]1(C)O.CN[C@@H]1[C@@H](O)[C@@H](O[C@@H]2[C@@H](O)[C@H](O[C@H]3O[C@H]([C@@H](C)NC)CC[C@H]3N)[C@@H](N)C[C@H]2N)OC[C@]1(C)O [Gentamicine sulfate] | -0.58 | -1.17 | -1.14 | -0.98 | -0.535 | -0.682
C[C@H](N)[C@H](O)c1ccc(O)c(O)c1 [Levonordefrin] | -0.29 | -0.019 | 0.247 | 0.753 | -0.427 | -0.337
CN1C[C@H](C(=O)N[C@]2(C)O[C@@]3(O)[C@@H]4CCCN4C(=O)[C@H](Cc4ccccc4)N3C2=O)C[C@@H]2c3cccc4[nH]cc(c34)C[C@H]21 [Dihydroergotamine tartrate] | 2.74 | 2.55 | 1.06 | 0.225 | 1.48 | 1.1
CC(N)C(O)c1ccccc1 (stereo not given) [Phenylpropanolamine hydrochloride] | -0.541 | -1.1 | -0.689 | -0.0866 | -0.502 | -0.451
CN1C[C@H](CNC(=O)OCc2ccccc2)C[C@@H]2c3cccc4c3c(cn4C)C[C@H]21 [Metergoline] | 3.11 | 1.47 | 1.11 | 1.28 | 4.03 | 4.18
C[C@]12CC[C@H]3[C@@H](CCC4=CC(=O)CC[C@@H]43)[C@@H]1CC[C@@H]2O [Nandrolone] | -0.352 | 0.296 | -0.14 | -0.437 | -0.296 | -0.508
C=CCC1(CC(C)C)C(=O)NC(=O)NC1=O [Butalbital] | -0.477 | -0.493 | -0.608 | -0.648 | -0.55 | -0.51
C[C@]12COC(=O)C[C@@H]1CC[C@@H]1[C@@H]2CC[C@@]2(C)[C@H]1CC[C@]2(C)O [Oxandrolone] | -0.386 | -0.00131 | -0.15 | -0.159 | -0.429 | -0.517
CN1CCN(C(=O)OC2c3nccnc3C(=O)N2c2ccc(Cl)cn2)CC1 (stereo not given) [Zopiclone] | -0.313 | -0.4 | -0.601 | -0.164 | -0.406 | -0.296
CCC1(C)CC(=O)NC(=O)C1 [Bemegride] | -0.67 | -1.05 | -0.832 | -0.492 | -0.547 | -0.434
CC(=O)OCC(=O)[C@H]1CC[C@H]2[C@@H]3CC[C@H]4C[C@H](O)CC[C@]4(C)[C@H]3C(=O)C[C@]12C [Alfadolone acetate] | 0.719 | 1.43 | 0.996 | 0.815 | 0.478 | 0.736
O=C(CCCN1CCC(n2c(=O)[nH]c3ccccc32)CC1)c1ccc(F)cc1 [Benperidol] | 2.05 | 1.55 | 2.2 | 1.83 | 2.28 | 1.91
CCn1cc(C(=O)O)c(=O)c2cc3c(cc21)OCO3 [Oxolinic acid] | -0.55 | -0.225 | -0.848 | -0.638 | -0.512 | -0.645
O=c1[nH]c2ccccc2n1C1CCN(CCCC(c2ccc(F)cc2)c2ccc(F)cc2)CC1 [Pimozide] | 0.798 | 0.814 | 0.271 | -0.393 | 0.65 | 0.34
CC(Cc1ccccc1)NCCC(c1ccccc1)c1ccccc1 (stereo not given) [Prenylamine lactate] | – | 1.19 | – | 1.27 | – | 2.44
